The results in this text go back to PubChem BioAssay (NCI).

This is part of a sample that, as a whole, favours compounds with a hit. Of some 83,000 tested, about 20% had one in any assay.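 Note: values are percent growth. 100 is the growth of untreated cells, values between 100 and 0 indicate rising inhibition; between -100 and 0 indicates cell death.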 Unmarked numbers belong to inactive results. The source made the active and inactive calls. The calls were made as follows: active = growth percent below 10; inactive = the rest.

Some test systems named below: HCT-15 colon; HT29 colon; SNB-75 CNS; SNB-19 CNS; U251 CNS; PC-3 prostate; SK-MEL-5 melanoma; UACC-62 melanoma; LOX IMVI melanoma; SK-MEL-28 melanoma.
Holding throughout (assay): NCI-60 one-dose screen, 48 h (100 = growth as untreated, 0 = no growth, -100 = all killed)
Common to all, as to details: 10 µM unless noted

With `O=c1[nH][n+](-c2ccc(Cl)cc2)no1`, the growth with HCT-15 colon was 34.5%; in the test with HT29 colon, 95%; in the test on SNB-75 CNS, 74.4%; in the test on SNB-19 CNS, 91.3%; in the test on U251 CNS it was 83.2%; in the test with PC-3 prostate it was 72%. Besides, the growth in the test with SK-MEL-5 melanoma is 96.1%; with UACC-62 melanoma it was 5.96% (active); in the test on LOX IMVI melanoma it was 28.4%; in the test on SK-MEL-28 melanoma it was 77.3%.

For the compound `CCOC(=O)/C=C/c1cc2cc(-c3csc4ccccc34)ccc2[nH]1`, the growth in the test on HCT-15 colon is 56.8%; in the test on HT29 colon, 21.9%; in the test with SNB-75 CNS, 97.5%; with SNB-19 CNS it was 101%; in the test with U251 CNS it was 78.2%; with PC-3 prostate, 62%. In addition, the growth is 87.6% in the test on SK-MEL-5 melanoma, 67.5% in the test with UACC-62 melanoma, 64.7% in the test on LOX IMVI melanoma and 104% with SK-MEL-28 melanoma.

Regarding `N#C/C(=C\c1ccc2c(c1)OCO2)n1nnc2cc(F)c(F)cc21`, the growth was 40.5% in the test on HCT-15 colon; 30.3% with HT29 colon; 20.6% in the test with SNB-75 CNS; 82.3% in the test on SNB-19 CNS; 83.8% in the test with U251 CNS; 51.4% in the test on PC-3 prostate. The growth in the test on SK-MEL-5 melanoma was 75.5%; in the test on UACC-62 melanoma it was 47.6%; in the test on LOX IMVI melanoma, 57.3%; in the test on SK-MEL-28 melanoma, 92.5%.

Take `CCN1CCN(c2cc(C)nc(NCc3cc(Nc4ccnc5cc(Cl)ccc45)ccc3F)n2)CC1`: the growth with HCT-15 colon is 15.9%; in the test with HT29 colon, -5.84% (active); in the test on SNB-75 CNS, 79%; with SNB-19 CNS it was 68.3%; in the test with U251 CNS it was 59.8%; with PC-3 prostate it was 57.6%. For the same compound, the growth is -85.5% (active) in the test on SK-MEL-5 melanoma, 86.3% with UACC-62 melanoma, 8.07% (active) with LOX IMVI melanoma and 93.3% in the test on SK-MEL-28 melanoma.

For `N#Cc1c(-c2ccccn2)[nH]c(=S)[nH]c1=O`, the growth is 96.7% in the test on HCT-15 colon; 96% in the test on HT29 colon; 105% with SNB-75 CNS; 126% in the test on SNB-19 CNS; 99.8% in the test with U251 CNS; 103% in the test with PC-3 prostate. Besides, the growth was 106% in the test on SK-MEL-5 melanoma, 118% with UACC-62 melanoma, 104% in the test on LOX IMVI melanoma and 112% in the test on SK-MEL-28 melanoma.

As to `N#C/C(=C/C=C/c1cccc(Cl)c1)S(=O)c1ccccc1` (stereo not given), the growth with HCT-15 colon was -69.4% (active); in the test on HT29 colon, -35.9% (active); with SNB-75 CNS it was -28% (active); with SNB-19 CNS it was -53% (active); with U251 CNS it was -89.6% (active); with PC-3 prostate it was -55.5% (active). Besides, the growth in the test with SK-MEL-5 melanoma was -70.5% (active); in the test with UACC-62 melanoma it was -74.2% (active); in the test with LOX IMVI melanoma it was -85.3% (active); in the test with SK-MEL-28 melanoma it was -61.1% (active).

With `O=C(/C=C/c1ccco1)c1ccc(Nc2nc(Nc3ccc(F)cc3)nc(Nc3ccc(Cl)cc3)n2)cc1`, the growth in the test with HCT-15 colon was 78.5%; in the test on HT29 colon, 61.8%; in the test on SNB-75 CNS, 62.5%; in the test on SNB-19 CNS, 107%; in the test with U251 CNS, 73.2%; in the test with PC-3 prostate, 72.7%. Also, the growth in the test with SK-MEL-5 melanoma was 73.8%; in the test on UACC-62 melanoma, 81.7%; in the test with LOX IMVI melanoma, 74.7%; in the test on SK-MEL-28 melanoma, 60.3%.

As to `CCN(CC)CCN1CC(O)=C(c2nc(-c3ccc(Cl)cc3)cs2)C1=N`, the growth in the test on HCT-15 colon is -13.4% (active); with HT29 colon, -18.1% (active); in the test on SNB-75 CNS, 46.7%; in the test with SNB-19 CNS, 66.3%; in the test with U251 CNS, -48.2% (active); with PC-3 prostate, 76%. The growth in the test on SK-MEL-5 melanoma was -1.71% (active); in the test on UACC-62 melanoma, -81.4% (active); in the test on LOX IMVI melanoma, -61.4% (active); in the test with SK-MEL-28 melanoma, -66.7% (active).

In the case of `Cc1cccc(NC(=O)CSc2nc3ccccc3[nH]2)c1`, the growth in the test on HCT-15 colon was 104%; in the test with HT29 colon, 122%; in the test on SNB-75 CNS it was 84.2%; with SNB-19 CNS, 94.9%; in the test on U251 CNS it was 101%; in the test on PC-3 prostate it was 91%. The growth in the test on SK-MEL-5 melanoma was 103%; in the test with UACC-62 melanoma, 85.1%; in the test with LOX IMVI melanoma, 96.8%; in the test with SK-MEL-28 melanoma it was 101%.

`CCOC(CN=Cc1cc(C)c2[nH]c3ccccc3c2c1C)OCC`: the growth in the test on HCT-15 colon was 97.8%; in the test on HT29 colon, 108%; in the test on SNB-75 CNS, 88.9%; in the test with SNB-19 CNS, 91.9%; with U251 CNS, 89.5%; with PC-3 prostate it was 101%. In addition, the growth was 105% in the test on SK-MEL-5 melanoma, 71.3% in the test on UACC-62 melanoma, 96.3% with LOX IMVI melanoma and 103% in the test with SK-MEL-28 melanoma.

With `Cc1ccc(/C=C2\C(=O)N(C)c3ccc(S(=O)(=O)Nc4ccc(C(C)(C)C)cc4)cc32)s1`, the growth in the test on HCT-15 colon is 68%; in the test with HT29 colon it was 64.9%; with SNB-75 CNS it was -18.3% (active); in the test with SNB-19 CNS it was 58.3%; in the test with U251 CNS, 20.5%; in the test on PC-3 prostate, 52.9%. Also, the growth in the test on SK-MEL-5 melanoma was 82.3%; with UACC-62 melanoma, 60.7%; in the test on LOX IMVI melanoma, 28.2%; in the test on SK-MEL-28 melanoma, 69.1%.

As to `CCCCn1c(=O)c2c(nc(NCCc3ccc(O)c(O)c3)n2CCC)n(CCCC)c1=O`, the growth in the test with HCT-15 colon was 39.4%; in the test on HT29 colon, 70.9%; in the test with SNB-75 CNS, 68.8%; in the test on SNB-19 CNS it was 92.3%; with U251 CNS, 77.2%; in the test on PC-3 prostate it was 43.9%. The growth was 83.1% in the test on SK-MEL-5 melanoma, 86.2% in the test on UACC-62 melanoma, 57.4% with LOX IMVI melanoma and 86.9% in the test with SK-MEL-28 melanoma.

For the compound `Cc1ccc(CCC(=O)Nc2ncc(Cc3cc(Cl)ccc3Cl)s2)o1`, the growth in the test with HCT-15 colon was 12.5%; in the test with HT29 colon, 4.92% (active); in the test with SNB-75 CNS, -1.75% (active); in the test with SNB-19 CNS, 21.7%; with U251 CNS it was 18%; in the test on PC-3 prostate it was 23.6%. Besides, the growth was 7.9% (active) in the test with SK-MEL-5 melanoma, 21.2% in the test with UACC-62 melanoma, 13.3% in the test with LOX IMVI melanoma and 55.7% in the test with SK-MEL-28 melanoma.
